{"source": "the OligoGym collection", "data": [{"biological_target": "MOGAT1", "experiment": "pooled miR-30 sensor sort-seq; sequence = guide strand", "settings": "shRNA", "values": [{"sequence": "TAACTCCTCAATCTGCTCCTGG", "sensor-assay potency score (higher = more potent)": -0.332}, {"sequence": "TTACCATGTAGGACACACTTTT", "sensor-assay potency score (higher = more potent)": -0.495}, {"sequence": "TTTAACAAATCCTTTCCGCTGG", "sensor-assay potency score (higher = more potent)": -0.0523}, {"sequence": "TTGTACTGAAAAACTCCCCTGG", "sensor-assay potency score (higher = more potent)": 0.595}, {"sequence": "TTCTAATCCATGATCCTTCAGG", "sensor-assay potency score (higher = more potent)": -0.32}, {"sequence": "TTTCTTGGAAACTGAAACCAGC", "sensor-assay potency score (higher = more potent)": -0.444}, {"sequence": "TAGGACACACTTTTCTTGGAAA", "sensor-assay potency score (higher = more potent)": -0.902}, {"sequence": "TTCTGAACAGTTCTAATCCATG", "sensor-assay potency score (higher = more potent)": -1.47}, {"sequence": "ATGAATTGGAAAATAGTCCTTA", "sensor-assay potency score (higher = more potent)": 0.9}, {"sequence": "TATAGTTGTGACTTGGATCCAA", "sensor-assay potency score (higher = more potent)": 0.757}, {"sequence": "TATAGGTCTGATGTAACTCCTC", "sensor-assay potency score (higher = more potent)": -0.267}, {"sequence": "TTGATCCAGCTGGATCTCCTGC", "sensor-assay potency score (higher = more potent)": -0.998}]}, {"biological_target": "MON2", "experiment": "pooled miR-30 sensor sort-seq; sequence = guide strand", "settings": "shRNA", "values": [{"sequence": "AAAAACAACAGTAACAACTTGT", "sensor-assay potency score (higher = more potent)": 0.77}, {"sequence": "TACAATATCACGAAAAACCTTG", "sensor-assay potency score (higher = more potent)": -0.21}, {"sequence": "TAGTGTTGAAGATCCTTGCTAC", "sensor-assay potency score (higher = more potent)": 0.514}, {"sequence": "TTGAATAGAGAGATTATCTGGA", "sensor-assay potency score (higher = more potent)": 0.727}, {"sequence": "TAGTCGAAAACAAAGAACGATT", "sensor-assay potency score (higher = more potent)": -1.16}, {"sequence": "TTGTTCTATAATATCTCTGTGT", "sensor-assay potency score (higher = more potent)": -0.519}, {"sequence": "TTCTTCAAGACTATTCTCCATT", "sensor-assay potency score (higher = more potent)": -0.51}]}]}
